This is an account of results in PubChem BioAssay (Tox21).

Test [1] in a line: qHTS assay to identify small molecule phospholipidosis (PLD) inducers (AID 1259344; active means well fitted curve in the direction sought with a large enough effect; an effect the other way counts as inactive or inconclusive). A digest of the protocol:
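Cells (HepG2, 900 per well) attach for 4 h, receive LipidTOX Red and compound together, incubate 24 h at 37 C, are fixed 30 min with paraformaldehyde/Hoechst, then imaged at one site per well.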
A general note: In qHTS, concentration-response curves come from the screen itself.

The nature of test [2]: qHTS assay to identify small molecule HDAC inhibitors (AID 1259364).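 Further: wild-type HCT-116 cells with endogenous class I/II HDAC activity; top concentration of the series differs between compounds; nearly all actives have a fitted effect of over 45% in size.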 Summed up:
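HCT-116 wt cells, 1,500/well, overnight attach. Compounds (DMSO) 2 h, 37 °C. HDAC-Glo I/II, 30 min RT. Luminescence.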

Test [3] can be described thus: qHTS assay to identify small molecule HDAC inhibitors - cell viability counter screen (AID 1259365). Further: series mostly up to about 92 µM; nearly all actives have a fitted effect of over 50% in size. A digest of the protocol: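 HCT-116 wild-type, overnight attachment; 2hr drug exposure, 37C; CellTiter-Glo luminescent ATP readout after 30min RT.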
The nature of test [4]: qHTS assay to identify small molecule agonists of the sonic hedgehog signaling (Shh) pathway - cell viability counter screen (AID 1259366). Further: nearly all actives have a fitted effect of over 50% in size. Summed up: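 Compounds in DMSO were pin-transferred onto 3T3 Gli1-Luc cells that had settled 4hr; plates then stood 24hr at 37C and 5% CO2. One hour before the end, CellTiter-Fluor was added and fluorescence recorded.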
The nature of test [5]: qHTS assay to identify small molecule antagonists of the sonic hedgehog signaling (Shh) pathway - cell viability counter screen (AID 1259367). Further: nearly all actives have a fitted effect of over 55% in size. Further: potency means the concentration at half of the fitted maximal effect. Summed up:
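Cytotoxicity was assessed in parallel with Shh reporter activity by measuring live-cell protease fluorescence (CellTiter-Fluor) in NIH/3T3 cells stably carrying Gli1-Luc, treated with compound under conditioned medium stimulation for 23 hr plus 1 hr reagent incubation.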

A short description of test [6]: qHTS assay to identify small molecule agonists of the sonic hedgehog signaling (Shh) pathway (AID 1259368; calls by dose curve;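 further: NIH/3T3-derived 3T3Gli1-Luc cells carrying a stable Gli1-driven firefly luciferase reporter; series mostly up to about 92 µM; nearly all actives have a fitted effect of over 15% in size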). Summed up:
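Following a 24 hr incubation with DMSO-dissolved compounds at 37 C, 5% CO2, Gli1-Luc NIH/3T3-derived cells received luciferase reagent for 30 min at room temperature prior to luminescence measurement.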

The target in test [7] is Estrogen receptor beta (Homo sapiens) (UniProt Q92731). The experiment in a line: qHTS assay to identify small molecule agonists of the estrogen receptor beta (ER-beta) signaling pathway (AID 1259377; active means well fitted activation curve with a large enough effect in the signal ratio in the repeat runs, not every such curve was filed as active; the % refers to the signal ratio). A digest of the protocol:
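qHTS in ER-beta-UAS-bla HEK293T cells: 6 hr settling, then 16 hr compound at 37C, then LiveBLAzer substrate 2 h at RT before fluorescence reading.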

Test [8] shares this target. The experiment in a line: qHTS assay to identify small molecule antagonists of the estrogen receptor beta (ER-beta) signaling pathway (AID 1259378; active means well fitted inhibition curve with a large enough effect in the signal ratio in the repeat runs, not every such curve was filed as active; the % refers to the signal ratio). A digest of the protocol: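 ER-beta-UAS-bla HEK293T (GripTite) cells in 2% charcoal-stripped FBS medium were preincubated 6 hr at 37C, dosed with compound, then stimulated with 1 nM E2 (final) for 16 hr; beta-lactamase reporter read by B/G FRET fluorescence after 2 hr substrate loading.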

The nature of test [9]: qHTS assay to identify small molecule agonists of the androgen receptor (AR) signaling pathway in the presence of an antagonist - cell viability counter screen (AID 1259379).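 Further: MDA-kb2 human breast cancer cells carrying an MMTV luciferase reporter; series mostly up to about 92 µM; nearly all actives have a fitted effect of over 25% in size.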 Summed up: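 Each compound was tested at 15 concentrations on MDA-kb2 cells in the presence of 3.0uM nilutamide. Viability was measured by CellTiter-Fluor fluorescence after a 16 hr incubation at 37C in a CO2-free atmosphere.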

The nature of test [10]: qHTS assay to identify small molecule agonists of the estrogen receptor beta (ER-beta) signaling pathway - cell viability counter screen (AID 1259380). Further: nearly all actives have a fitted effect of over 30% in size. Further: potency means the concentration at half of the fitted maximal effect. A digest of the protocol: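 Compounds dissolved in DMSO were pin-transferred onto ER-beta-UAS-bla HEK293T cells that had settled 6 hr, and exposure ran 16 hr at 37C. Following the reporter read, CellTiter-Glo luminescence after 30 min at room temperature indicated cytotoxicity.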

Test [11] concerns the target Androgen receptor (Homo sapiens) (UniProt P10275). The experiment in a line: qHTS assay to identify small molecule agonists of the androgen receptor (AR) signaling pathway in the presence of an antagonist (AID 1259381; calls by dose curve; further: nearly all actives have a fitted effect of over 15% in size). A digest of the protocol: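 Plated MDA-kb2 cells (3,000/well) were pre-incubated 5hr, given nilutamide (3.0uM final) or buffer, then dosed with compounds in DMSO at 15 concentrations. Luciferase activity was quantified by luminescence after 16hr at 37C.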

A short description of test [12]: qHTS assay to identify small molecule antagonists of the estrogen receptor beta (ER-beta) signaling pathway - cell viability counter screen (AID 1259382). Further: series mostly up to about 92 µM; nearly all actives have a fitted effect of over 55% in size. A digest of the protocol: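 CellTiter-Glo ATP luminescence measured after the LiveBLAzer read in the same wells; ER-beta-UAS-bla HEK293T cells, 16 hr compound treatment with 1nM 17-beta-estradiol agonist at 37C, 5% CO2.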

Test [13] concerns the target Estrogen receptor (Homo sapiens) (UniProt P03372). The experiment in a line: qHTS assay to identify small molecule agonists of the estrogen receptor alpha (ER-alpha) signaling pathway in the presence of an antagonist (AID 1259383; calls by dose curve; further: top concentration of the series differs between compounds; nearly all actives have a fitted effect of over 15% in size). Summed up: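 Luminescent ERE-luciferase reporter, VM7Luc4E2 cells (endogenous ER-alpha); 10.0nM ICI-182,780 final; 15-point compound titration; 22hr at 37C; ONE-Glo, 30min RT.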

Test [14] can be described thus: qHTS assay to identify small molecule agonists of the estrogen receptor alpha (ER-alpha) signaling pathway in the presence of an antagonist - cell viability counter screen (AID 1259386).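 Further: series mostly up to about 92 µM; cells exposed to compounds for 22 h at 37 °C before the viability read; nearly all actives have a fitted effect of over 30% in size.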 Summed up:
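Using estrogen-depleted VM7Luc4E2 cells, the 15-concentration compound series was applied together with 10.0nM ICI-182,780 and incubated 22hr at 37C/5% CO2. Cell viability was then scored by CellTiter-Fluor.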

Test [15] addresses Progesterone receptor (Homo sapiens) (UniProt P06401). The experiment in a line: qHTS assay to identify small molecule agonists of the progesterone receptor (PR) signaling pathway (AID 1346784; calls by dose curve; further: nearly all actives have a fitted effect of over 30% in size). Summed up:
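Fluorescence from LiveBLAzer B/G FRET substrate cleavage (2 hr, RT) reported PR activation in PR-UAS-bla HEK 293T cells treated 16 hr at 37C/5% CO2 with compounds; medium contained 2% charcoal-stripped FBS.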

For test [16] the target is unchanged. The experiment in a line: qHTS assay to identify small molecule antagonists of the progesterone receptor (PR) signaling pathway (AID 1346795; active means well fitted inhibition curve with a large enough effect in the signal ratio in the repeat runs, not every such curve was filed as active; the % refers to the signal ratio; further: potency means the concentration at half of the fitted maximal effect). Summed up: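 Fluorescence intensity measured 2 hr after adding beta-lactamase FRET substrate to PR-UAS-bla HEK293T cells that had been co-treated 16 hr with compound and 1 nM R5020 (final concentration) in 2% charcoal-stripped FBS.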

Test [17] in a line: qHTS assay to identify small molecule antagonists of the progesterone receptor (PR) signaling pathway - cell viability counter screen (AID 1346798). Further: series mostly up to about 92 µM; nearly all actives have a fitted effect of over 50% in size. A digest of the protocol: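 CellTiter-Glo luminescence; PR-UAS-bla HEK293T, 3,000 cells/well; compound + R5020, 16 hr, 37C/5% CO2; 30 min RT before read.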
A short description of test [18]: qHTS assay to identify small molecule antagonists of the sonic hedgehog signaling (Shh) pathway (AID 1259369; calls by dose curve; further: nearly all actives have a fitted effect of over 45% in size). Summed up: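 Read-out is luminescence from a firefly luciferase gene controlled by the Gli1 response element, in 3T3Gli1-Luc cells pre-incubated 4hr then exposed to compounds and conditioned medium for 24hr.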
The target of test [19] is Thyrotropin receptor (Homo sapiens) (UniProt P16473). The experiment in a line: qHTS assay to identify small molecule antagonists of the thyroid stimulating hormone receptor (TSHR) signaling pathway (AID 1259385; calls by dose curve; further: nearly all actives have a fitted effect of over 20% in size). A digest of the protocol: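 TSHR-HEK293 cells were plated and held 18 h at 37C/5% CO2, then given compound plus Ro20-1724 and stimulated with TSH at 1.5 ng/mL final. After 30 min at room temperature, cAMP was detected with cAMP-d2/anti-cAMP-cryptate (1 h) by fluorescence.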

The nature of test [20]: qHTS assay to identify small molecule agonists or antagonists of the thyroid stimulating hormone receptor (TSHR) signaling pathway - wild type cell line counter screen (AID 1259384; calls by dose curve). Summed up:
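Wild-type HEK293 cells were plated 18 h at 37 C/5% CO2, pin-dosed with compound plus Ro20-1724 medium, held 30 min at room temperature, then given cAMP-d2 and anti-cAMP-cryptate; fluorescence was read after 1 h. Fifteen concentrations, triplicate.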

Results filed as inconclusive are left out. The source holds several records for some structures; these can differ, active in one and inactive in another. Calls of active or inactive are those of the source. Unless noted, the call rests on the fitted dose curve; in most records, active means well fitted curve in the direction sought with a large enough effect in the repeat runs; inconclusive means weak or mixed curves; inactive means no such curve, though single readings can be large; an effect the other way counts as inactive or inconclusive.
On the % scale 0 is the no-effect control and ±100 the full control effect.

Progesterone receptor (Homo sapiens), sequence (P06401 whole entry, looked up): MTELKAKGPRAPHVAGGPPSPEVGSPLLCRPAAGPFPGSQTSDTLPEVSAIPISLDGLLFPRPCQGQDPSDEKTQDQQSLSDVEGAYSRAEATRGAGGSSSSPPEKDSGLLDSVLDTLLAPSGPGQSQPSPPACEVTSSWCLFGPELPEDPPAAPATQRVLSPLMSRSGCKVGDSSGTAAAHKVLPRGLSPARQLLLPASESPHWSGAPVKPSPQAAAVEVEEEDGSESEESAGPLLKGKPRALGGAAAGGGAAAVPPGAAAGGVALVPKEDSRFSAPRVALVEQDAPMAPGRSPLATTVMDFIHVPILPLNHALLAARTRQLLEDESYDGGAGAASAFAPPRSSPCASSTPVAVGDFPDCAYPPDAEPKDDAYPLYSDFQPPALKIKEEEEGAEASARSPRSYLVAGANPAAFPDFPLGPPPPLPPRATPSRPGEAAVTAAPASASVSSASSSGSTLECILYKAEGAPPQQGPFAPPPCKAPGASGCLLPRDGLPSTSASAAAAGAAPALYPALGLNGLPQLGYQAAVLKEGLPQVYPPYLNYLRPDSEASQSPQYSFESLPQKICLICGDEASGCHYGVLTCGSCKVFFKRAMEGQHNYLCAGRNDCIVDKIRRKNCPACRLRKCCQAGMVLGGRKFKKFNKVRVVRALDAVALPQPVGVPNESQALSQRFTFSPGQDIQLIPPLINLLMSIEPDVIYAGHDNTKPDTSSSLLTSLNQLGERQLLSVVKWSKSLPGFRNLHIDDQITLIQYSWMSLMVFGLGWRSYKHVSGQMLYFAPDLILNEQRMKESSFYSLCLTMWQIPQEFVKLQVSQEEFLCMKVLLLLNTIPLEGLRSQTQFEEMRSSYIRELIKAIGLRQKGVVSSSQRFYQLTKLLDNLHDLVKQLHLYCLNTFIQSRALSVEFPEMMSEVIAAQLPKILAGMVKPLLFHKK
Estrogen receptor (Homo sapiens), sequence (P03372 whole entry, looked up): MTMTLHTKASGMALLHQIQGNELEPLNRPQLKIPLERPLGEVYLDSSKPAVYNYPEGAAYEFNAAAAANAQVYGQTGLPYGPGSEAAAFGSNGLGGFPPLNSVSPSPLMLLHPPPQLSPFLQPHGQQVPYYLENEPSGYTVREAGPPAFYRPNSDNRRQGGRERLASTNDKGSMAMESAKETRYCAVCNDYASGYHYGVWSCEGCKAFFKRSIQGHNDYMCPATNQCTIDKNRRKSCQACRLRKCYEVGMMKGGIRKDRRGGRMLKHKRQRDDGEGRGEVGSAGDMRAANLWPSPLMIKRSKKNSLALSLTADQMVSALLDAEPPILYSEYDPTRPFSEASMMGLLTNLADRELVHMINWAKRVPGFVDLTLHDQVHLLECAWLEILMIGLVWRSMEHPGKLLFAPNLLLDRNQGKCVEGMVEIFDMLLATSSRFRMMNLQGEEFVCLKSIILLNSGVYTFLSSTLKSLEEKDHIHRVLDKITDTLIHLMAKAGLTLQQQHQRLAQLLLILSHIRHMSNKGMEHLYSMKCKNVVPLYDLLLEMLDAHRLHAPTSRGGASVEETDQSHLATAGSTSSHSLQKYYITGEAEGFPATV
Thyrotropin receptor (Homo sapiens), sequence (P16473 whole entry, looked up): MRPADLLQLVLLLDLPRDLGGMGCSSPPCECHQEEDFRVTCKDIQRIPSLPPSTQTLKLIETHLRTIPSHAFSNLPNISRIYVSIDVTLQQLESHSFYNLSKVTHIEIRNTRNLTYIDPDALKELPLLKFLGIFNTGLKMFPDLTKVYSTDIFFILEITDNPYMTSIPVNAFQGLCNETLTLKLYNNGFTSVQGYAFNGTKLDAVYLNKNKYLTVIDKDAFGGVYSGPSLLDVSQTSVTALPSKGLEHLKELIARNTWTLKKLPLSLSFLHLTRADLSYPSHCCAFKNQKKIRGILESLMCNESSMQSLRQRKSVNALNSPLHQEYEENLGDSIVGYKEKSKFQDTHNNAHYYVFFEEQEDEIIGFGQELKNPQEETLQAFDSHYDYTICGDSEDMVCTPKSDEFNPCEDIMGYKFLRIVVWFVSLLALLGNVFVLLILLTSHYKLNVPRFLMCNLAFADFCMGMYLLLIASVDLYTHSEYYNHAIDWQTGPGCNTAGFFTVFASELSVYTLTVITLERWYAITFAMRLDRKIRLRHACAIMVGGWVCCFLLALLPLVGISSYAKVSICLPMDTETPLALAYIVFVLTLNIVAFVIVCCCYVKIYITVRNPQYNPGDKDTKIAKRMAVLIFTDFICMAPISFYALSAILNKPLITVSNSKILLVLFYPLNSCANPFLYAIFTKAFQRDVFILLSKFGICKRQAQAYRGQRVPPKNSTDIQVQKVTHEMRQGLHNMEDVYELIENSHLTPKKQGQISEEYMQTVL
Estrogen receptor beta (Homo sapiens), sequence (Q92731 whole entry, looked up): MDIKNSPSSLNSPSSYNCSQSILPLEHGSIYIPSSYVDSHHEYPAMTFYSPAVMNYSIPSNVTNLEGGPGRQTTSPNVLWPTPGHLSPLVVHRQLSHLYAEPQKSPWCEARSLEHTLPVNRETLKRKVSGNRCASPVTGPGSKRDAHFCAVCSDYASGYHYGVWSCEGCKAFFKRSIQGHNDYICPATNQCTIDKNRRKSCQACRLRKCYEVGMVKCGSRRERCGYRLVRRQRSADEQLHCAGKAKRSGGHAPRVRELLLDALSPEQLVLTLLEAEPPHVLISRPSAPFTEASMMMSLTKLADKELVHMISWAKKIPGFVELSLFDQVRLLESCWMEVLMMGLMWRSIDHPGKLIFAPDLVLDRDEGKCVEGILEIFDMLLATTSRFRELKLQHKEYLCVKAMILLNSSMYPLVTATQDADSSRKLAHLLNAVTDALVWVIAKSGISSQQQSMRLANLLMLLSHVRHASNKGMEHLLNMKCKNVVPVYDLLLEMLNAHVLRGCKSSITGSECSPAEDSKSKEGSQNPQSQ
Androgen receptor (Homo sapiens), sequence (P10275 whole entry, looked up): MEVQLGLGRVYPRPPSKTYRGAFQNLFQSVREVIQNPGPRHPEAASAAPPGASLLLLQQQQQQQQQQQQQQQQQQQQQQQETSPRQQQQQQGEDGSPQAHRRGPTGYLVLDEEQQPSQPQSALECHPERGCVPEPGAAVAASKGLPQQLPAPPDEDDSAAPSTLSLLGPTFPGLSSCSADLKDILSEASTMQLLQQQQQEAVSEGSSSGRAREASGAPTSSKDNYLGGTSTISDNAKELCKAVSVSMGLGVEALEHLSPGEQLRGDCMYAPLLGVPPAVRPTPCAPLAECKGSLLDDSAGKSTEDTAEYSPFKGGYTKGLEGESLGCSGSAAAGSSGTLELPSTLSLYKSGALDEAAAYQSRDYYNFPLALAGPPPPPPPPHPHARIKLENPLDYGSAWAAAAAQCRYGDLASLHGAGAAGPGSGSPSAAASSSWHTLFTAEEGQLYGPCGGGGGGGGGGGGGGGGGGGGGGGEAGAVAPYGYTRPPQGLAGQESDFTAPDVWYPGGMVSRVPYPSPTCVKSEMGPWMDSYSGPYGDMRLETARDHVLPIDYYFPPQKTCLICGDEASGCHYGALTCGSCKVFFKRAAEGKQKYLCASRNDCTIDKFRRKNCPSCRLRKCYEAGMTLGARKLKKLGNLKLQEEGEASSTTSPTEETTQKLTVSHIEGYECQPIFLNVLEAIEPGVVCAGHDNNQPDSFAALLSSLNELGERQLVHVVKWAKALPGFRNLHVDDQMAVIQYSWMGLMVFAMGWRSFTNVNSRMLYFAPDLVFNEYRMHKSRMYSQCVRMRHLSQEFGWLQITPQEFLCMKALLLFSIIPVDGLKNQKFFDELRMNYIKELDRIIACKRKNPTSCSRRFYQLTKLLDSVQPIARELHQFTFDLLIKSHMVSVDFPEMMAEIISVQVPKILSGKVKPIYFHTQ

For `CC(c1cc2ccccc2s1)N(O)C(N)=O` (centres undefined), the result in test [1], in test [3] and in test [6] was inactive. Moreover, the Potency entry in test [2], in test [4], in test [5], in test [7], in test [8] and in test [9] was “inactive” in each case. Also, the Potency entry in [10], in [11], in test [12], in test [13], in test [14] and in test [15] was “inactive” each time. Besides, the Potency result in test [16] and in test [17] was “inactive” in each case.

In the case of `CCOC(=O)NNc1nncc2ccccc12`, the PLD induction in test [1] was -1.23% [at 7.66 µM] (inactive). For the same compound, the Potency result in [2], in [4], in test [5], in test [18], in [9] and in [10] was “inactive” each time. Further, the Potency result in test [12], in test [19], in test [14], in test [15], in test [16] and in test [17] was “inactive” throughout. The outcome in test [3] and in [6] was inactive.

Turning to `OC[C@H]1O[C@@](CO)(O[C@H]2O[C@H](CO)[C@@H](O)[C@H](O)[C@H]2O)[C@@H](O)[C@@H]1O`, the compound was called inactive in test [1], in [3] and in test [6]. In addition, the Potency entry in test [2], in test [4], in [5], in [18], in test [7] and in [8] was “inactive” each time. Moreover, the Potency entry in [9], in test [10], in [12], in test [14], in [15] and in [16] was “inactive” in each case. Moreover, the Potency result in test [17] was “inactive”.

Consider `CC1=CC(=O)NS(=O)(=O)O1`, for which the result in [1], in [3], in test [6] and in [20] was inactive. Moreover, the Potency entry in test [2], in test [5], in test [18], in test [7], in [8] and in [9] was “inactive” throughout. Moreover, the Potency result in test [10], in [12], in test [19], in [14], in test [15] and in [16] was “inactive” each time. Further, the Potency entry in test [17] is “inactive”.

Regarding `NNc1nncc2ccccc12`, the compound was classed as inactive in test [1], in test [3] and in [6]. Besides, the values for the activity change, negative = inhibition in test [2] and in test [16] were -29.1% [at 19 µM] (inactive) and 9.77% [at 18.9 µM] (inactive), respectively. Also, the Potency is 61.1 µM (active) in test [5], 21.7 µM (active) in [10] and 61.1 µM (active) in test [16]. Besides, in test [5], the viability change, negative = cytotoxic is 1.95% [at 19 µM] (inactive). Also, the Potency entry in [9], in [12], in test [19] and in [15] was “inactive” each time. In addition, the activity change, negative = cytotoxicity is -0.605% [at 19 µM] (inactive) in test [10], -0.882% [at 19 µM] (inactive) in test [14] and -14.1% [at 18.9 µM] (inactive) in [17].

Regarding `CN(C)CCC(c1ccccc1)c1ccccn1` (centres undefined), the call in test [1], in test [3], in test [6] and in test [20] was inactive. Further, the Potency result in [2], in test [4], in test [5], in test [7], in [8] and in test [9] was “inactive” in each case. Also, the Potency result in test [12], in test [19], in test [14], in [15], in [16] and in test [17] was “inactive” throughout.

Turning to `Cc1cnc(C(=O)NCCc2ccc(S(=O)(=O)NC(=O)NC3CCCCC3)cc2)cn1`, the result in test [1], in test [3], in test [6] and in [20] was inactive. The Potency entry in test [2], in test [4], in [5], in test [18], in test [8] and in test [9] was “inactive” each time. The Potency result in test [12], in test [13], in test [19], in [14], in test [15] and in test [16] was “inactive” in each case. Further, the Potency result in test [17] was “inactive”.
